Source: PubChem BioAssay
In the library only some 3% were active in any assay of this set; here they are far more common.
Tau fibril ThT: qHTS for Inhibitors of Tau Fibril Formation, Thioflavin T Binding; 270,000 compounds, 2.1% hits; Microtubule-associated protein tau (Homo sapiens), P10636; Potency, µM (doses to about 57.4 µM), for inactives: at the highest dose activity, negative = inhibition, actives largely listed as inhibitors; recombinant tau K18 P301L, heparin-induced fibrillization, ThT fluorescence; further: nearly all actives have a fitted effect of over 55% in size
Target sequence (P10636 561-689 P618L limits assumed): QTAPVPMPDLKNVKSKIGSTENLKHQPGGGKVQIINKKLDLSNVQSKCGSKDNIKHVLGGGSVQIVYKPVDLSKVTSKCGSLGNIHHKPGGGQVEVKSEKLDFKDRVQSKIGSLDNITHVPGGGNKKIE
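ThT emission at 510 nm, taken 1 hr after adding 30 uM dye, quantifies aggregates formed when 20 uM heparin acts on human tau K18 P301L for 6 hr at 37 C.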
TexasRed fluor: Total Fluorescence Counterscreen for Inhibitors of the Interaction of Thyroid Hormone Receptor and Steroid Receptor Coregulator 2; TRb/SRC2 Texas Red total fluorescence interference; Potency, µM (titrated, usually from 106 µM), for inactives: top-dose fluorescence change, negative = quenching; 280,000 compounds, 0.29% hits; active means well fitted curve in either direction with a large enough effect; inconclusive means small, poorly fitted or top-dose-only effect
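Human TRb ligand-binding domain at 0.6 uM with 20 nM Texas Red SRC2 peptide in Tris buffer containing 1 uM T3 and 5% DMSO, incubated with compound 5 h at ambient temperature. Total fluorescence (555/632 nm) calculated as parallel + 2 × perpendicular.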
TRb SRC2 PPI: qHTS for Inhibitors of the Interaction of Thyroid Hormone Receptor and Steroid Receptor Coregulator 2; Thyroid hormone receptor beta (Homo sapiens), P10828; TRbeta-SRC2 peptide binding, fluorescence polarization; receptor liganded with 1 µM T3; Potency, µM (top dose mostly 106 µM), without a hit: at the top dose activity change, negative = inhibition, most hits filed as inhibitors; 280,000 compounds, 0.065% hits;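 further: plate controls were bound peptide for no effect and peptide without receptor for full effect; nearly all actives have a fitted effect of over 50% in size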
Target sequence (P10828 whole entry, looked up): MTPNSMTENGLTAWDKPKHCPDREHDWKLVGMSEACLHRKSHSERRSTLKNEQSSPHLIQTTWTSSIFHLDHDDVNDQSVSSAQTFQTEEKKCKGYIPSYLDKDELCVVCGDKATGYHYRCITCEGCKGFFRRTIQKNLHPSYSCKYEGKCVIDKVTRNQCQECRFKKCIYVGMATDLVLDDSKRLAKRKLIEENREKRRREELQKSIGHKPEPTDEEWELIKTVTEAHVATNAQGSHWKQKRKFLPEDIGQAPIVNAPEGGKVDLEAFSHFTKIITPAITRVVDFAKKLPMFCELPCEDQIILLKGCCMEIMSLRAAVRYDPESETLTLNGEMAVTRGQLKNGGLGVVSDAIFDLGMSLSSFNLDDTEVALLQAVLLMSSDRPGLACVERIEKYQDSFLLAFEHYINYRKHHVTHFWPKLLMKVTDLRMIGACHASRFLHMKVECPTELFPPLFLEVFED
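Binding of a 20-amino-acid Texas Red SRC2 peptide (20 nM) to TRb ligand-binding domain (0.6 uM) with agonist T3 at 1 uM was followed by fluorescence polarization after a 5 hr room-temperature incubation.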
Tau FP inhib: qHTS for Inhibitors of Tau Fibril Formation, Fluorescence Polarization | Microtubule-associated protein tau (Homo sapiens), P10636 | K18 P301L tau heparin fibrillization, Alexa594 FP, 6 h | Potency, µM (doses to about 57.7 µM), for inactives: at the top dose activity, negative = inhibition, most hits filed as inhibitors | 280,000 compounds, 0.39% hits | AID 1468, 2008; further: nearly all actives have a fitted effect of over 55% in size
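Recombinant K18 P301L […], labeled with Alexa 594 at 0.24 uM over 15 uM unlabeled; heparin inducer 20 uM final; 37 C, 6 hr; FP endpoint.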
Tau fluor counter: Counterscreen qHTS for Inhibitors of Tau Fibril Formation, Fluorescence Polarization; tau K18 P301L (four-repeat tau fragment) Alexa594 fluorescence, heparin fibrillization; Potency, µM (highest dose often 57.7 µM), without a hit: top-dose activity change, negative = decrease; 280,000 compounds, 0.93% hits; further: nearly all actives have a fitted effect of over 55% in size
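Human K18 P301L tau (15 uM unlabeled plus 0.24 uM Alexa 594-labeled, final) in 100 mM sodium acetate pH 7 was mixed with compound and 20 uM heparin and incubated 6 hr at 37 C.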
Numbers without * were called inactive; ? = inconclusive; . = no result shown; [ ] = dose if it differs, or a comment. Unless noted, the call rests on the fitted dose curve; in most records, active means well fitted curve in the direction sought with a large enough effect; inconclusive means small, poorly fitted or top-dose-only effect, or another doubt; inactive means no such curve, though single readings can be large; an effect the other way counts as inactive or inconclusive. Unless noted, on the % scale 0 is the no-effect control and ±100 the full control effect; potency means the concentration at half of the fitted maximal effect.

SMILES | Tau fibril ThT | TexasRed fluor | TRb SRC2 PPI | Tau FP inhib | Tau fluor counter
CCN(CC)c1ccc(/C=N/NC(=O)Cc2cccs2)c(O)c1 | ? | 1.6% | 2.0% | 13.2% | 12.6µM*[quencher]
Cc1ccc(Cl)cc1N1CCN(C(=O)c2cc3c(-c4ccccc4F)nn(C)c3s2)CC1 | -10.1% | 1.6% | -0.9% | -10.4% | -10.3%
COc1cc(O)c2c(c1)C(=O)c1cc(C)cc(O)c1C2=O | ? | -2.8% | -10.9% | -3.6% | -17.4%
C=CCn1c(N)c(C(=O)Nc2cccc(C)c2)c2nc3ccccc3nc21 | ? | -0.3% | -5.4% | ? | 11.2µM*[quencher]
COc1cc(CNc2ccc3[nH]c(=O)[nH]c3c2)ccc1OCC(=O)NC(C)(C)C | 14.1µM* | -3.6% | -7.1% | ? | ?
NS(=O)(=O)c1ccc(NN=C2CCN(Cc3ccccc3)CC2)c([N+](=O)[O-])c1 | 25.1µM* | -3.8% | -6.9% | 11.8% | -26.9%
Cc1cc2c(c(=O)o1)C(c1ccc([N+](=O)[O-])o1)C(C#N)=C(N)O2 (stereo unspecified) | 14.1µM* | 27.5% | -10.9% | ? | -25.2%
Cc1cccc(Nc2nc(N)c([N+](=O)[O-])c(NCc3ccco3)n2)c1 | ? | -4.5% | -7.3% | ? | ?
COc1ccc(NC(=O)c2c(NCc3ccc(C)o3)sc3c2CCCCC3)c(OC)c1 | 17.8µM* | 112µM*[quencher] | -25.2% | ? | ?
CNc1nc(Cl)nc2c1ncn2CC(COC(=O)C(C)(C)C)COC(=O)C(C)(C)C | . | -4.5% | -4.6% | . | .
Cc1cccc(C(=O)Nc2sc3c(c2C(=O)Nc2ccccc2)CCC3)c1 | -0.1% | 0.5% | -1.4% | -3.4% | -7.7%
COc1ccccc1NC(=O)CSc1nc2c(oc3ccccc32)c(=O)n1-c1ccc(C)cc1 | -5.9% | ? | -2.4% | -11.4% | -8.2%
Cc1ccc(NC(=O)Cn2c(=O)nc(-c3ccccc3F)c3cc(Cl)ccc32)c(Br)c1 | ? | 1.1% | 1.5% | -5.9% | -16.8%
C=CCOC(=O)N[C@H](/C(C(=O)OC)=C(\C)NCc1ccccc1)c1cccc(OC)c1 | 0.1% | -1.2% | 7.1% | -3.5% | -4.2%
CC(C)(C)C(O)/C(=C\c1ccc(Cl)cc1)n1cncn1 (stereo unspecified) | . | -1.0%[201 µM] | -6.1%[201 µM] | . | .
O=C(Nc1cccc(-c2csc(-c3ccccc3)n2)c1)c1cccs1 | ? | -5.8% | 7.2% | 14.1µM* | ?
C=CC(C1=CC(=O)C(OC)=C(OC)C1=O)c1ccccc1 (stereo unspecified) | 12.6µM* | -1.0% | -2.5% | ? | 25.1µM*[quencher]
COC(=O)c1c(C)sc(-c2c(-c3ccc4c(c3)OCCO4)[nH]c3[nH]c(=O)[nH]c(=O)c23)c1O | ? | ? | 6.1% | ? | 20µM*[quencher]
CCN(c1cccc(C)c1)S(=O)(=O)c1ccc2[nH]cc(C(=O)NCCCOC)c(=O)c2c1 | -3.0% | -8.0% | -1.2% | ? | ?
CC(C)CSc1ccccc1NC(=O)c1sc2nc(-c3ccncc3)ccc2c1N | -15.7% | -3.2% | 4.8% | 2.9% | 3.16µM*[quencher]
Cc1ccc(N=Nc2c(C)[nH][nH]c2=O)c(C)c1 | 8.91µM* | -1.1% | 4.3% | -5.7% | -23.2%
O=C(Nc1cc(Cl)cc(Cl)c1)c1ccc(F)c(S(=O)(=O)NC2CCCC2)c1 | 1.4% | -3.0% | 12.2% | 10µM* | ?
CO[Si](CCCOCC1CO1)(OC)OC (stereo unspecified) | . | -0.6%[201 µM] | 0.3%[201 µM] | . | .
CN(C)c1ccc(C=Nc2ccc(N(C)C)cc2)cc1 | 11.2µM* | ? | 50.1µM* | 28.2µM* | ?
CCOC(=O)c1c(C)sc(-c2c(-c3ccc(OC)c(F)c3)[nH]c3c2c(=O)[nH]c(=O)n3C)c1O | ? | 7.5% | 8.0% | 13.4% | 12.6µM*[quencher]
SMILES | Tau fibril ThT | TexasRed fluor | TRb SRC2 PPI | Tau FP inhib | Tau fluor counter
O=C(NC(CSCc1ccccc1)C(=O)N/N=C/c1ccc(O)cc1O)c1ccc([N+](=O)[O-])cc1 (stereo unspecified) | ? | -1.1% | -2.4% | ? | 12.6µM*[quencher]
COc1cccc(NC(=O)Cn2c(=O)n(-c3ccc(Cl)cc3)c(=O)c3sc4ccccc4c32)c1 | 11.2% | -6.5% | -0.2% | ? | -16.9%
CCOC(=O)C1=C(COCCN)NC(C)=C(C(=O)OC)C1c1ccccc1Cl (stereo unspecified) | -19.9% | 1.2% | 6.0% | -8.5% | -14.7%
Cc1oc(/N=C/c2c(O)ccc3ccccc23)c(C#N)c1C | 17.8µM* | 5.8% | 12.3% | ? | -29.7%
CCOC(=O)c1c(C)[nH]c(C)c1S(=O)(=O)N1CCCC(C(=O)N2CCN(c3cc(C)ccc3C)CC2)C1 (stereo unspecified) | -16.7% | -11.3% | -3.2% | -0.6% | -27.3%
NC(=O)c1c(NC(=O)c2cc(-c3ccc(F)cc3)on2)sc2c1CCCC2 | 31.6µM* | -0.3% | -8.2% | ? | -21.6%
O=C(O)COc1ccc(/C=C/c2ccc3cccc([N+](=O)[O-])c3n2)cc1 | 7.94µM* | -14.3% | 1.2% | 9.8% | -16.3%
CC(=O)Nc1ccc(NC(=O)/C=C/c2ccc3c(c2)OCO3)cc1 | ? | -1.3% | 8.5% | -2.2% | -11.8%
CN(C)c1ccc(NC(=S)NC(=O)/C=C/c2ccc(Cl)cc2)cc1 | 10µM* | 1.0% | 1.7% | -6.3% | ?
O=C(Nc1ccc(S(=O)(=O)NCc2ccccc2)cc1)Nc1ccc2c(c1)OCO2 | ? | -0.7% | 1.8% | ? | 3.98µM*[quencher]
O=C(NCc1ccccc1F)c1cc2ccccn2n1 | -2.9% | -0.7% | -5.2% | 2.8% | -4.2%
O=C(O)c1cc(Br)ccc1NN=C1CCCCC1 | 20µM* | -4.3% | -6.9% | -14.1% | -21.9%
COc1ccc(-c2nc(-c3ccccc3)c(NC(C)(C)C)o2)cc1 | -2.1% | -2.9% | 6.8% | -5.0% | -3.1%
COC(=O)c1c(-c2cccs2)csc1NC(=O)c1cc(OC)cc(OC)c1 | ? | 2.6% | 1.6% | ? | -28.5%
O=C(NCC(c1ccco1)S(=O)(=O)c1cccs1)c1ccc(C(F)(F)F)cc1 (stereo unspecified) | -4.5% | 0.1% | -8.8% | -7.7% | -22.7%
Cc1cc(NC(=O)c2ccc([N+](=O)[O-])o2)ccc1NC(=O)c1ccco1 | 14.1µM* | -3.2% | -1.0% | 4.1% | -20.1%
O=C(Nc1ncccn1)c1cc([N+](=O)[O-])cc([N+](=O)[O-])c1 | 3.4% | -0.7% | -1.7% | -0.4% | 8.2%
N#CC1=C2SCN(C3CCCCC3)CN2C(=O)CC1c1ccc(Cl)cc1 (stereo unspecified) | 28.2µM* | -1.2% | -1.5% | ? | -23.6%
